{
  "source": "the OligoGym collection",
  "data": [
    {"target": "SLC39A12", "test": "pooled miR-30 sensor sort-seq; sequence = guide strand", "conditions": "shRNA", "values": [
      {"sequence": "TTGTGTTTGAACATGAGTCATT", "sensor-assay potency score (higher = more potent)": -0.725},
      {"sequence": "TATTCTGTAAAGTAGTCTGGGG", "sensor-assay potency score (higher = more potent)": -0.404},
      {"sequence": "TTTGATACAAGTACTTCTGGTC", "sensor-assay potency score (higher = more potent)": 0.47},
      {"sequence": "TGAAGAACAGATCTCTTCCTGA", "sensor-assay potency score (higher = more potent)": 0.419}
    ]},
    {"target": "SLC39A3", "test": "pooled miR-30 sensor sort-seq; sequence = guide strand", "conditions": "shRNA", "values": [
      {"sequence": "TCAGTGTTGAAAATGCATCAGA", "sensor-assay potency score (higher = more potent)": -0.941},
      {"sequence": "TTACCTTTTCCCTCACAGCGGG", "sensor-assay potency score (higher = more potent)": -0.333},
      {"sequence": "TACCTTTTCCCTCACAGCGGGC", "sensor-assay potency score (higher = more potent)": -1.41},
      {"sequence": "TTGCAGAGAGAGAGGATCTTTT", "sensor-assay potency score (higher = more potent)": -0.914},
      {"sequence": "TAGTCGGTGCTGATGTGGCCGA", "sensor-assay potency score (higher = more potent)": -1.33},
      {"sequence": "TGATTATCAGGTGACAACCGAC", "sensor-assay potency score (higher = more potent)": -1.07},
      {"sequence": "AAAATCTGTCTCGATGATCTTC", "sensor-assay potency score (higher = more potent)": 0.079},
      {"sequence": "TGTCTCGATGATCTTCACGGGG", "sensor-assay potency score (higher = more potent)": -0.768},
      {"sequence": "TAGGTGGGTAGTCTGGTCTGAT", "sensor-assay potency score (higher = more potent)": -0.578},
      {"sequence": "TTTCTGGACACTAGGCACGAGG", "sensor-assay potency score (higher = more potent)": -1.43},
      {"sequence": "TCTGTCTCGATGATCTTCACGG", "sensor-assay potency score (higher = more potent)": -0.084},
      {"sequence": "TTAAAAAGTAGCAGTGCTCTGA", "sensor-assay potency score (higher = more potent)": 0.00339}
    ]},
    {"target": "SLC44A2", "test": "pooled miR-30 sensor sort-seq; sequence = guide strand", "conditions": "shRNA", "values": [
      {"sequence": "TTATAGACCGCTTCGTTGGAAG", "sensor-assay potency score (higher = more potent)": -0.973},
      {"sequence": "TTACTTGTTTCTCGCAGTCTGG", "sensor-assay potency score (higher = more potent)": -0.794},
      {"sequence": "TTTGATGAGTGCAATCGCGATG", "sensor-assay potency score (higher = more potent)": -0.724},
      {"sequence": "TCTTTGATGAGTGCAATCGCGA", "sensor-assay potency score (higher = more potent)": -1.09},
      {"sequence": "TCAGACACAAACACCGTCCTTC", "sensor-assay potency score (higher = more potent)": 0.677},
      {"sequence": "TTATAGTACTCAAAGTCCCGGG", "sensor-assay potency score (higher = more potent)": 0.0732},
      {"sequence": "TGTAGCAGTGAAATATTCCGTA", "sensor-assay potency score (higher = more potent)": 0.424},
      {"sequence": "TAATCCAGTACCAAGAGACGGT", "sensor-assay potency score (higher = more potent)": 0.196},
      {"sequence": "TACTTGTTTCTCGCAGTCTGGA", "sensor-assay potency score (higher = more potent)": -0.0969},
      {"sequence": "TATAGTACTCAAAGTCCCGGGA", "sensor-assay potency score (higher = more potent)": -0.338},
      {"sequence": "TTGTTGGTCTTGTTCAAGGGTT", "sensor-assay potency score (higher = more potent)": -0.803}
    ]},
    {"target": "SLC45A3", "test": "pooled miR-30 sensor sort-seq; sequence = guide strand", "conditions": "shRNA", "values": [
      {"sequence": "TAGCAGGTTGACCAGCAAGAGC", "sensor-assay potency score (higher = more potent)": -1.81},
      {"sequence": "AAATCCGTGTAAAACAGCGTGA", "sensor-assay potency score (higher = more potent)": -0.511},
      {"sequence": "TTCATCATAGTGTCTCCGGGCC", "sensor-assay potency score (higher = more potent)": 0.0522},
      {"sequence": "TAGGCAGTGACAGACTGGCTGA", "sensor-assay potency score (higher = more potent)": -0.555},
      {"sequence": "TTTGGGCAGGAACACCTGCTTC", "sensor-assay potency score (higher = more potent)": -1.54},
      {"sequence": "TAGGTGTGTCTCAACTAGGAGG", "sensor-assay potency score (higher = more potent)": -0.961},
      {"sequence": "TAGCTGTTAACCCTGAGCCTGG", "sensor-assay potency score (higher = more potent)": -0.971},
      {"sequence": "TCTTGTCAAATACTACCTGTGT", "sensor-assay potency score (higher = more potent)": -0.281},
      {"sequence": "AAAGGTTAGCAGGTTGACCAGC", "sensor-assay potency score (higher = more potent)": -0.476},
      {"sequence": "AAGGTCATGAGTGCCATCCAGC", "sensor-assay potency score (higher = more potent)": -1.03},
      {"sequence": "TGAACTTCTCCTCTACCCCCAC", "sensor-assay potency score (higher = more potent)": -0.547},
      {"sequence": "TAAAACAGCGTGAAGGTCATGA", "sensor-assay potency score (higher = more potent)": 0.302}
    ]}
  ]
}
